We go through nine molecules from PubChem BioAssay.

Unmarked numbers belong to inactive results.

A short description of the assay: JC-1 mitochondrial signal, unstimulated adipocytes – cell-based, JC-1 fluorescence, 3T3-L1 adipocytes, 24 h, 100 nL compound, profiling panel (AID 1168). Also: test concentration not given here. The settings on record: JC-1 mitochondrial fluorescence, higher = more signal, called active from +8 up or from −8 down.
Turning to `O=C1C=CC(=O)[C@@H]2CC(COc3ccccc3)=C3[C@@H](CCc4ccccc4)OB(O)C[C@@H]3[C@H]12`, the z-score is -1.83.
The value for `CN(C)CCCCNC(=O)[C@H]1C[C@H]2C(=O)N[C@@H](Cc3ccccc3)C(=O)N2[C@H]1c1ccc(O)cc1` was -0.248.
The value for `CCCC[C@H]1OB(O)C[C@H]2C1=C(C)C[C@H]1C(=O)N(Cc3ccccc3)C(=O)[C@H]12` was 0.203.
Take `C=C[C@@H](COC(C)=O)N(Cc1ccc([N+](=O)[O-])cc1)S(=O)(=O)c1ccc(Br)cc1`: the z-score was 0.0569.
Next, `COc1ccc([Si](C)(C)[C@@H]2[C@@H](CCn3cc([C@H](O)c4ccccc4)nn3)O[C@]3(C(=O)N(Cc4ccc(N5C(=O)c6cccc7cccc5c67)cc4)c4ccccc43)[C@H]2C)cc1`: 0.43; `CC(C)(C)OC(=O)CC[C@@]1(C(=O)NCCN2CCOCC2)N=C(c2ccc(OCCCO)cc2)O[C@@H]1c1ccccc1`: 0.66.
The value for `O=C1O[C@@H](c2ccccc2)[C@@H](c2ccccc2)N2[C@@H](c3ccccc3OCCO)[C@]3(C(=O)Nc4ccc(C#CC5(O)CCCCCC5)cc43)[C@@H](C(=O)Nc3nc4ccccc4s3)[C@H]12` was 2.71; that for `COCCOC(=O)N1C(=O)[C@@]2(c3cc(C#CCNC(N)=O)ccc31)[C@H](c1ccc(OCCO)cc1)N1[C@H](c3ccccc3)[C@H](c3ccccc3)OC(=O)[C@H]1[C@@H]2C(=O)N1CCc2cc(OC)c(OC)cc2C1` was 1.65.
Consider `CCOC(=O)C[C@H]1[C@H](OC(=O)c2ccc(C(=O)c3ccccc3)cc2)[C@@H](NC(=O)C2CCCCC2)c2cc(OCCCO)ccc2N1C(=O)c1ccccc1`, for which the z-score was -0.355.
